Among the test systems are DU-145 prostate; K-562 leukemia; MALME-3M melanoma; MDA-MB-231 breast; RXF 393 renal; SF-268 CNS; SF-295 CNS; SF-539 CNS; UACC-257 melanoma; M14 melanoma; HCT-15 colon; HT29 colon; SNB-75 CNS; SNB-19 CNS; U251 CNS; PC-3 prostate; SK-MEL-5 melanoma; UACC-62 melanoma; LOX IMVI melanoma; SK-MEL-28 melanoma.
Holding throughout (test): NCI-60 one-dose screen, 48 h (100 = growth as untreated, 0 = no growth, -100 = all killed)
What all share (conditions): 10 µM unless noted

The source of these data is PubChem BioAssay (NCI).

Compounds without any hit were thinned out: in the full panel of roughly 83,000, 20% have a hit.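 Interpretation: 100, growth as untreated; towards 0, rising growth inhibition; 0, no net growth; 0 to -100, cell death. Compounds scoring below 10 were considered active.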 A number with no mark means an inactive call. Activity calls are given as the source filed them.

Regarding `O=C1C(Cl)=C(Nc2ccc(S(=O)(=O)N3CCOCC3)cc2)C(=O)c2ccccc21`, the growth in the experiment with DU-145 prostate is 101%; in the experiment with K-562 leukemia, 6.71% (active); with MALME-3M melanoma, 71.6%; with MDA-MB-231 breast it was 31.3%; in the experiment on RXF 393 renal, 56.4%; with SF-268 CNS it was 78.3%. Besides, the growth is 99.7% with SF-295 CNS; 2.06% (active) with SF-539 CNS; 66.4% with UACC-257 melanoma; 44.2% with M14 melanoma; 36.2% in the experiment on HCT-15 colon; 49.2% with HT29 colon. Further, the growth is 71.3% with SNB-75 CNS; 96.9% in the experiment on SNB-19 CNS; 44.6% in the experiment with U251 CNS; 46% with PC-3 prostate; 86.8% with SK-MEL-5 melanoma; 29.7% in the experiment with UACC-62 melanoma. Also, the figures for the growth in the experiment with LOX IMVI melanoma and with SK-MEL-28 melanoma were 35.3% and 47.5%, respectively.
Turning to `Nc1nc(-c2ccc(Cl)cc2)nc2c1sc(=S)n2-c1ccccc1`, the growth with DU-145 prostate is 56.1%; with K-562 leukemia, 41.1%; in the experiment with MALME-3M melanoma, -15.9% (active); in the experiment with MDA-MB-231 breast, 34.7%; in the experiment with RXF 393 renal it was -2.61% (active); in the experiment with SF-268 CNS, 40.7%. Also, the growth in the experiment on SF-295 CNS is 16.4%; in the experiment on SF-539 CNS, -20.7% (active); in the experiment with UACC-257 melanoma, 59.9%; in the experiment with M14 melanoma it was 68.1%; with HCT-15 colon, 60.1%; with HT29 colon, 47.9%. Besides, the growth is -30.5% (active) in the experiment with SNB-75 CNS; 37.9% in the experiment with SNB-19 CNS; 17.7% in the experiment on U251 CNS; 62.1% in the experiment with PC-3 prostate; 36.8% in the experiment on SK-MEL-5 melanoma; 46.9% in the experiment with UACC-62 melanoma. In addition, the results for the growth in the experiment with LOX IMVI melanoma and in the experiment on SK-MEL-28 melanoma were 29.4% and 55.7%, respectively.
With `Cn1cc(-c2csc(-c3cn(C(=O)OC(C)(C)C)c4ccc(Br)cc34)n2)c2ccnc(Cl)c21`, the growth in the experiment with DU-145 prostate was 68.3%; in the experiment with K-562 leukemia it was 86.9%; in the experiment with MALME-3M melanoma, 36.6%; in the experiment with MDA-MB-231 breast, 61.2%; with RXF 393 renal, 78.3%; with SF-268 CNS it was 82.4%. Also, the growth with SF-295 CNS was 89.9%; with SF-539 CNS, 55.5%; in the experiment on UACC-257 melanoma, 70.3%; with M14 melanoma it was 88.2%; with HCT-15 colon, 24.2%; in the experiment with HT29 colon it was 88.5%. Besides, the growth in the experiment on SNB-75 CNS was 2.34% (active); in the experiment with SNB-19 CNS it was 44%; with U251 CNS, 45.3%; with PC-3 prostate it was 44.2%; with SK-MEL-5 melanoma, 95%; in the experiment on UACC-62 melanoma it was 96.1%. Besides, the growth in the experiment with LOX IMVI melanoma is 89.1%; with SK-MEL-28 melanoma, 94.7%.
As to `CCOC(=O)NC(C)C`, the growth with DU-145 prostate is 120%; in the experiment on K-562 leukemia, 87.6%; in the experiment with MALME-3M melanoma, 104%; in the experiment with MDA-MB-231 breast, 112%; in the experiment on RXF 393 renal, 77.4%; in the experiment with SF-268 CNS, 109%. Further, the growth with SF-295 CNS was 118%; in the experiment on SF-539 CNS, 95.9%; in the experiment with UACC-257 melanoma, 95%; in the experiment with M14 melanoma, 102%; with HCT-15 colon it was 109%; with HT29 colon, 107%. The growth is 96.8% with SNB-75 CNS; 99.3% in the experiment with SNB-19 CNS; 106% in the experiment on U251 CNS; 82% in the experiment on PC-3 prostate; 103% in the experiment with SK-MEL-5 melanoma; 105% in the experiment on UACC-62 melanoma. For the same compound, the growth is 102% in the experiment on LOX IMVI melanoma and 119% in the experiment on SK-MEL-28 melanoma.
Turning to `COc1cc(C2c3cc(OC(C)=O)c(OC)cc3CC3C(=O)OCC32)ccc1OC(C)=O` (stereo not given), the growth is 115% in the experiment with DU-145 prostate; 115% in the experiment on K-562 leukemia; 112% with MALME-3M melanoma; 105% in the experiment with MDA-MB-231 breast; 115% in the experiment with RXF 393 renal; 111% in the experiment with SF-268 CNS. Besides, the growth in the experiment with SF-295 CNS was 112%; with SF-539 CNS, 99.4%; in the experiment on UACC-257 melanoma, 103%; in the experiment with M14 melanoma it was 106%; in the experiment with HCT-15 colon, 104%; with HT29 colon, 97.6%. Further, the growth in the experiment on SNB-75 CNS is 94.5%; with SNB-19 CNS it was 116%; with U251 CNS, 92.6%; with PC-3 prostate, 68.3%; in the experiment on SK-MEL-5 melanoma it was 109%; in the experiment on UACC-62 melanoma, 103%. Moreover, the growth with LOX IMVI melanoma is 103%; in the experiment on SK-MEL-28 melanoma it was 122%.
Turning to `COc1ccc2c(c1)CC[C@H](O)/C2=C/c1cc(OC)c(OC)c(OC)c1`, the growth in the experiment on DU-145 prostate was 0.0757% (active); in the experiment on K-562 leukemia it was 8.97% (active); with MALME-3M melanoma, 64%; in the experiment on MDA-MB-231 breast, 14.5%; in the experiment on RXF 393 renal, 15.5%; in the experiment on SF-268 CNS it was 27.1%. The growth in the experiment with SF-295 CNS is 8.44% (active); with SF-539 CNS it was -5.68% (active); in the experiment with UACC-257 melanoma, 47.3%; in the experiment with M14 melanoma it was 6.27% (active); with HCT-15 colon it was 13.9%; with HT29 colon, 0.825% (active). Also, the growth with SNB-75 CNS is 19.1%; in the experiment on SNB-19 CNS, 38.3%; in the experiment on U251 CNS, 13.3%; with PC-3 prostate, 17.8%; with SK-MEL-5 melanoma it was -40% (active); in the experiment on UACC-62 melanoma, 31.8%. For the same compound, the figures for the growth in the experiment with LOX IMVI melanoma and in the experiment with SK-MEL-28 melanoma were 18.2% and 61.5%, respectively.
Regarding `CCOC(=O)C1=C(C)NC(=O)NC1c1c(Cl)n(CCCl)c2ccccc12` (stereo not given), the growth in the experiment with DU-145 prostate was 107%; with K-562 leukemia it was 99.3%; in the experiment on MALME-3M melanoma, 94.4%; with MDA-MB-231 breast, 105%; in the experiment on RXF 393 renal it was 98.1%; in the experiment on SF-268 CNS it was 88%. Also, the growth was 95.3% with SF-295 CNS; 97.2% in the experiment with SF-539 CNS; 92.7% with UACC-257 melanoma; 98.2% in the experiment with M14 melanoma; 99.6% in the experiment with HCT-15 colon; 107% in the experiment on HT29 colon. Besides, the growth with SNB-75 CNS is 85.4%; with SNB-19 CNS it was 100%; with U251 CNS it was 94.4%; in the experiment on PC-3 prostate, 91.7%; in the experiment on SK-MEL-5 melanoma, 102%; in the experiment on UACC-62 melanoma it was 85.4%. In addition, the growth was 92.6% in the experiment on LOX IMVI melanoma and 108% in the experiment on SK-MEL-28 melanoma.
Consider `CCOC(=O)c1ccc2c(c1)nc(-c1ccccc1)n2C1CCCCC1`, for which the growth in the experiment with DU-145 prostate was 105%; in the experiment on K-562 leukemia, 73.1%; with MALME-3M melanoma it was 112%; in the experiment on MDA-MB-231 breast it was 102%; in the experiment with RXF 393 renal it was 112%; in the experiment on SF-268 CNS, 108%. For the same compound, the growth in the experiment with SF-295 CNS was 94.4%; in the experiment on SF-539 CNS, 104%; in the experiment with UACC-257 melanoma, 78.2%; in the experiment on M14 melanoma it was 88.3%; with HCT-15 colon, 78.2%; in the experiment with HT29 colon it was 67.4%. Moreover, the growth in the experiment with SNB-75 CNS was 97%; in the experiment on SNB-19 CNS it was 105%; with U251 CNS it was 88.8%; in the experiment on PC-3 prostate, 74.1%; in the experiment with SK-MEL-5 melanoma, 93.8%; in the experiment with UACC-62 melanoma, 88%. Besides, the growth was 99.2% in the experiment on LOX IMVI melanoma and 107% in the experiment on SK-MEL-28 melanoma.
